Results filed as inconclusive are left out. A call without a number means that no potency is given here. The source holds several records for some structures; these can differ, active in one and inactive in another. Active and inactive are the calls of the source. Unless noted, calls follow the shape of the full dose curve.
Experiments:
[1] = target: Gonadotropin-releasing hormone receptor (Homo sapiens) (UniProt P30968); experiment: Human gonadotropin-releasing hormone receptor (GnRHR) small molecule agonists, calcium flux assay in GnRHR-HEK293 cells (AID 1920063); also: nearly all actives have a fitted effect of over 35% in size
Procedure, shortened: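 HEK293 cells stably expressing human GnRHR were plated 18 h at 37 °C, loaded with calcium dye 1 h at 37 °C, then given compound in agonist mode; fluorescence (Ex/Em 480/540) read kinetically for 3 min at 1 s intervals.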

[2] = target: KiSS-1 receptor (Homo sapiens) (UniProt Q969F8); experiment: Human kisspeptin (KISS1R) small molecule agonists, calcium flux assay in KISS1R-HEK293 cells (AID 1920064; active = well fitted activation curve with a large enough effect in the repeat runs)
Procedure, shortened: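 HEK293 cells stably expressing human KISS1R were plated 18 h at 37 °C, loaded with calcium dye for 1 h at 37 °C, then given compound by pin tool. Fluorescence (Ex/Em 480/540) was read kinetically for 3 min.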

[3] = G protein-coupled receptor (GPCR) small molecule agonists, calcium flux assay: HEK293 wild type cell line counter screen (AID 1920065)
Procedure, shortened: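 Cells were plated and cultured 18 h at 37 C/5% CO2, then loaded with calcium dye for 1 h at 37 C. Compounds in DMSO were pin-transferred in agonist mode, and fluorescence (Ex/Em 480/540) was read kinetically for 3 min at 1 s intervals.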

[4] = p53 small molecule agonists, cell-based qHTS assay with human liver microsomes (AID 1963577)
Procedure, shortened: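 p53RE-bla reporter cells were pre-incubated 5 h at 37 C, then treated with compounds plus human liver microsomes (0.5 mg/mL final) and NADPH (0.5 mg/mL final) for 16 h at 37 C. Beta-lactamase activity was read by LiveBLAzer fluorescence after 2 h at room temperature.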

[5] = p53 small molecule agonists, cell-based qHTS assay with rat liver microsomes (AID 1963578)
Procedure, shortened: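 p53RE-bla cells were exposed to compounds together with rat liver microsomes (0.5 mg/mL final) and NADPH (0.5 mg/mL final) for 16 h at 37 C, then read by LiveBLAzer beta-lactamase fluorescence after 2 h at room temperature.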

[6] = p53 small molecule agonists, cell-based qHTS assay with human liver microsomes: qHTS cell viability counter screen (AID 1963579); also: nearly all actives have a fitted effect of over 45% in size; also: potency is read from the fitted curve at half-maximal effect
Procedure, shortened: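 p53RE-bla cells (4,000/well) were pre-incubated 5 h at 37 C, then given compounds in DMSO plus human liver microsomes (0.5 mg/mL final) and NADPH (0.5 mg/mL final) for 16 h at 37 C. Viability was read by CellTiter-Glo luminescence.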

[7] = p53 small molecule agonists, cell-based qHTS assay with rat liver microsomes: qHTS cell viability counter screen (AID 1963580); also: nearly all actives have a fitted effect of over 45% in size
Procedure, shortened: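 p53RE-bla HCT-116 cells were exposed 16 h at 37 C to compounds with rat liver microsomes (0.5 mg/mL) and NADPH (0.5 mg/mL). Viability was measured in the same wells as ATP content by CellTiter-Glo luminescence.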

[8] = p53 small molecule agonists, cell-based qHTS assay: qHTS cell viability counter screen (AID 1963581); also: nearly all actives have a fitted effect of over 45% in size; also: potency is read from the fitted curve at half-maximal effect
Procedure, shortened: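 p53RE-bla HCT-116 cells were exposed to compounds for 16 h at 37 C; after the beta-lactamase FRET read in the same wells, CellTiter-Glo was added and luminescence (intracellular ATP) read after 30 min at room temperature.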

[9] = p53 small molecule agonists, cell-based qHTS assay (AID 1963582; active = well fitted activation curve with a large enough effect in the signal ratio in the repeat runs, not every such curve was filed as active; the % refers to the signal ratio)
Procedure, shortened: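 p53RE-bla beta-lactamase reporter cells rested 5 h at 37 C/5% CO2, then received compounds in DMSO by pin transfer and were incubated 16 h at 37 C. LiveBLAzer B/G FRET substrate was loaded for 2 h at room temperature before fluorescence reading.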

[10] = target: 5-hydroxytryptamine receptor 2A (Homo sapiens) (UniProt P28223); experiment: 5-hydroxytryptamine receptor 2A (HTR2A) small molecule antagonists, cell-based qHTS assay (AID 1963586); also: nearly all actives have a fitted effect of over 45% in size; also: potency is read from the fitted curve at half-maximal effect
Procedure, shortened: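 Antagonist-mode intracellular calcium assay: DOI (4 nM) added after 5 min compound pre-incubation at room temperature to dye-loaded HTR2A-CHO cells. Fluorescence followed for 3 min, sampled every second.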

[11] = target: Muscarinic acetylcholine receptor M1 (Homo sapiens) (UniProt P11229); experiment: Cholinergic receptor muscarinic 1 (CHRM1) small molecule antagonists, cell-based qHTS assay (AID 1963588); also: nearly all actives have a fitted effect of over 40% in size; also: potency is read from the fitted curve at half-maximal effect
Procedure, shortened: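 CHRM1-CHO calcium-flux assay, antagonist mode. Cells were seeded 18 h, dye-loaded 1 h at 37 C and given compound for 5 min at RT, then acetylcholine was added at 50nM. FDSS fluorescence was read 3 min; 15 concentrations, three runs.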

[12] = target: Muscarinic acetylcholine receptor M1 (Homo sapiens) (UniProt P11229); experiment: Cholinergic receptor muscarinic 1 (CHRM1) small molecule agonists, cell-based qHTS assay (AID 1963589); also: nearly all actives have a fitted effect of over 35% in size
Procedure, shortened: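 CHO cells stably expressing human CHRM1, seeded 18 h at 37 C/5% CO2, dye-loaded 1 h at 37 C, then given compound in agonist mode; intracellular calcium fluorescence read kinetically at 1 s intervals. Fifteen concentrations, three independent runs.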

[13] = cAMP Responsive Elements (CRE) small molecule agonists, cell-based qHTS assay (AID 1963590)
Procedure, shortened: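 CRE-bla HEK 293T cells in DMEM with 10% dialyzed FBS, NEAA, pyruvate and 25 mM HEPES were plated 18 h at 37 C/5% CO2, then exposed to compounds in DMSO for 3 h before LiveBLAzer B/G FRET substrate addition.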

[14] = cAMP Responsive Elements (CRE) small molecule antagonists, cell-based qHTS assay (AID 1963591; active = well fitted inhibition curve with a large enough effect in the signal ratio in the repeat runs, not every such curve was filed as active; the % refers to the signal ratio)
Procedure, shortened: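 CRE-bla HEK293T cells were plated 18 h at 37 °C/5% CO2, pinned with compound in DMSO, then stimulated with NKH477 at 0.25 uM final for 3 h. LiveBLAzer B/G FRET substrate was added and plates incubated 2 h at room temperature.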

[15] = target: Beta-2 adrenergic receptor (Homo sapiens) (UniProt P07550); experiment: Adrenergic beta2 receptor (ADRB2) small molecule antagonists, cell-based qHTS assay (AID 1963592); also: series mostly up to about 92 µM; nearly all actives have a fitted effect of over 50% in size
Procedure, shortened: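 Cells (CHO, stable ADRB2 overexpression) incubated 18-20hr at 37C; compounds added from DMSO; agonist mix (1nM isoproterenol, 100uM IBMX, 25uM Ro-20-1724) added; 0.5hr RT; d2-cAMP and anti-cAMP-cryptate added; 1hr RT; 665/615 nm read.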

[16] = target: Beta-2 adrenergic receptor (Homo sapiens) (UniProt P07550); experiment: Adrenergic beta2 receptor (ADRB2) small molecule agonists, cell-based qHTS assay (AID 1963593);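 also: CHO cells stably overexpressing human ADRB2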
Procedure, shortened: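 CHO cells stably over-expressing ADRB2 were plated overnight at 37C, then dosed with compounds plus a stimulation mix containing 100uM IBMX and 25uM Ro-20-1724 for 0.5hr at room temperature. cAMP was measured by HTRF competition, 1hr.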

[17] = target: D(2) dopamine receptor (Homo sapiens) (UniProt P14416); experiment: Dopamine D2 receptor (DRD2) small molecule agonists, cell-based qHTS assay (AID 1963594); also: nearly all actives have a fitted effect of over 35% in size
Procedure, shortened: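 HEK293 cells stably expressing human DRD2, pre-treated with PDE inhibitor Ro20-1724 (0.1 mM final) and compound 10 min at room temperature, then stimulated with NKH477 (200nM […]) for 30 min. cAMP read by HTRF (665/620 nm).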

[18] = target: D(2) dopamine receptor (Homo sapiens) (UniProt P14416); experiment: Dopamine D2 receptor (DRD2) small molecule antagonists, cell-based qHTS assay (AID 1963595; active = well fitted inhibition curve with a large enough effect in the signal ratio in the repeat runs, with a control signal flat; the % refers to the signal ratio)
Procedure, shortened: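 Readout: HTRF cAMP, cAMP-d2 competing with cellular cAMP for anti-cAMP cryptate, read after 1 h. Cells: DRD2-HEK293. Conditions: 0.1 mM Ro20-1724, 12 nM quinpirole, 200 nM NKH477, 30 min RT.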

[19] = Nuclear factor erythroid 2-related factor 2/antioxidant responsive element (Nrf2/ARE) small molecule agonists: luciferase reporter gene qHTS assay in human keratinocytes (AID 1919969); also: nearly all actives have a fitted effect of over 35% in size
[20] = target: 5-hydroxytryptamine receptor 2A (Homo sapiens) (UniProt P28223); experiment: 5-hydroxytryptamine receptor 2A (HTR2A) small molecule agonists, cell-based qHTS assay (AID 1963587); also: nearly all actives have a fitted effect of over 30% in size; also: potency is read from the fitted curve at half-maximal effect
Procedure, shortened: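 CHO cells stably expressing human HTR2A, plated 18 h, loaded with calcium dye 1 h at 37 C. Agonist mode: compounds added and intracellular calcium fluorescence recorded kinetically for 2 min at 1 sec intervals.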

Sequence of D(2) dopamine receptor (Homo sapiens) (P14416 whole entry, looked up): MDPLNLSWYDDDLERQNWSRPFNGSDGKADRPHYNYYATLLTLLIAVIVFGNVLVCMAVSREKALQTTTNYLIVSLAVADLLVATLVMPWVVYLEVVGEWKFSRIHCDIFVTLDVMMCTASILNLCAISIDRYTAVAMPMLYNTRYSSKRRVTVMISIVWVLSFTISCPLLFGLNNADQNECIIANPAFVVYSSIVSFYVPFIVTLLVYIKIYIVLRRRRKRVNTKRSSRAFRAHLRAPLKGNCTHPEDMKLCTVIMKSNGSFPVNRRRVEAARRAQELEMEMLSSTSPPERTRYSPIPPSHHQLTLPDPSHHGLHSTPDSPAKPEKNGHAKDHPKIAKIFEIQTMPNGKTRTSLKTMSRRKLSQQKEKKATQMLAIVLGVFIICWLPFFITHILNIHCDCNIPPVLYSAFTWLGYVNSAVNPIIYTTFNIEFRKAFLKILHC
Sequence of 5-hydroxytryptamine receptor 2A (Homo sapiens) (P28223 whole entry, looked up): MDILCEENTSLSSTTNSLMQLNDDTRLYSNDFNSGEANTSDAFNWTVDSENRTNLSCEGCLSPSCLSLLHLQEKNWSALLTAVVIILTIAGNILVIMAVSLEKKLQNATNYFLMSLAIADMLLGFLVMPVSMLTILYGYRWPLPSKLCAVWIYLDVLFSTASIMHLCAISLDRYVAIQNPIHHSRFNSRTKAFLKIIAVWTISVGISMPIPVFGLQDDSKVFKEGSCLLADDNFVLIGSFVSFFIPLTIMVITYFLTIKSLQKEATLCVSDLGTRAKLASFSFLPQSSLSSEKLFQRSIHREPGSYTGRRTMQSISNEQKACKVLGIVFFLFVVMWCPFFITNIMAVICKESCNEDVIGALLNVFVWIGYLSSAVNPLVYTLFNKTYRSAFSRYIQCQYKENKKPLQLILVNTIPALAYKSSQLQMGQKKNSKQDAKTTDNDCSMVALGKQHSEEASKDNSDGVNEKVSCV
Sequence of KiSS-1 receptor (Homo sapiens) (Q969F8 whole entry, looked up): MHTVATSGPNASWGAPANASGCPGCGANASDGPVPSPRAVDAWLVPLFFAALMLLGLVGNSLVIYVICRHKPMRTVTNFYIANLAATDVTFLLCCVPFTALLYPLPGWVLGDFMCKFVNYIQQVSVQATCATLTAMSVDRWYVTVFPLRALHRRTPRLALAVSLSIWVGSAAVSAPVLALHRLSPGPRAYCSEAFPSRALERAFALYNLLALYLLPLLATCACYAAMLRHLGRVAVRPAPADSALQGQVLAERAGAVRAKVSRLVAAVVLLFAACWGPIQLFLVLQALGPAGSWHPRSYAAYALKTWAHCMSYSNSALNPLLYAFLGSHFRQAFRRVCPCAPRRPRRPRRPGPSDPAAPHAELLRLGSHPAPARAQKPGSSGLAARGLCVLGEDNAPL
Sequence of Muscarinic acetylcholine receptor M1 (Homo sapiens) (P11229 whole entry, looked up): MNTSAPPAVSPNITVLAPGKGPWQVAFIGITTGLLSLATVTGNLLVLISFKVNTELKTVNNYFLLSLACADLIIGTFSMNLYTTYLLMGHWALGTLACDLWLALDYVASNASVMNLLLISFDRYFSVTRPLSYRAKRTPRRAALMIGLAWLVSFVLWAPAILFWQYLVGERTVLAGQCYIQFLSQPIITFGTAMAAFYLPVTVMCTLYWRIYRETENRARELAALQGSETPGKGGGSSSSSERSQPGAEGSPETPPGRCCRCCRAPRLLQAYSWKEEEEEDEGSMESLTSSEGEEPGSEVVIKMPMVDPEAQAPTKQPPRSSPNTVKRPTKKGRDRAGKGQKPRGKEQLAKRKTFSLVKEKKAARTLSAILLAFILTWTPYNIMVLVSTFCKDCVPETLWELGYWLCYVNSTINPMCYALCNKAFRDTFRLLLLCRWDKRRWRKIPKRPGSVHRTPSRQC
Sequence of Gonadotropin-releasing hormone receptor (Homo sapiens) (P30968 whole entry, looked up): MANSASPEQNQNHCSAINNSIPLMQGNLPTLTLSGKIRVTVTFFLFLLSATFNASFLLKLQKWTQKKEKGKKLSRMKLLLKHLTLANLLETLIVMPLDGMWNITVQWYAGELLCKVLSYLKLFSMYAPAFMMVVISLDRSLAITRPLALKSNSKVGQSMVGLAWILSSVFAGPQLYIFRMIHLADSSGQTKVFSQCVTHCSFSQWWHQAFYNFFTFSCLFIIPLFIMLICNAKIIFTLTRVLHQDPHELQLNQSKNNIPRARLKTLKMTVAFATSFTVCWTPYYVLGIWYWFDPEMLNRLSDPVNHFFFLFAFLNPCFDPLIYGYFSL
Sequence of Beta-2 adrenergic receptor (Homo sapiens) (P07550 whole entry, looked up): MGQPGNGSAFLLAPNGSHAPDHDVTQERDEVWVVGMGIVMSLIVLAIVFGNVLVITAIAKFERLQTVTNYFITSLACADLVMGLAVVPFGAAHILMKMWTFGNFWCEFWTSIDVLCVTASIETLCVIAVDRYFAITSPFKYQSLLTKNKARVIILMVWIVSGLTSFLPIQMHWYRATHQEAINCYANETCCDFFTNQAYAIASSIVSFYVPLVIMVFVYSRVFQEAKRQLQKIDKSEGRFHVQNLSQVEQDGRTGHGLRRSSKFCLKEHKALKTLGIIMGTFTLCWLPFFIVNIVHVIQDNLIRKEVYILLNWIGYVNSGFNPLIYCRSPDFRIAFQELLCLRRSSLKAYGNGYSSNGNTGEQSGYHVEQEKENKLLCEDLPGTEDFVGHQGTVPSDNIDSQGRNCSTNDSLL

SMILES | Potency [1] | Potency [2] | Potency [3] | Potency [4] | Potency [5] | Potency [6] | Potency [7] | Potency [8] | Potency [9] | Potency [10] | Potency [11] | Potency [12] | Potency [13] | Potency [14] | Potency [15] | Potency [16] | Potency [17] | Potency [18] | Potency [19] | Potency [20]
O=c1ssc(Cl)c1Cl | inactive | inactive | inactive | inactive | inactive | inactive | inactive | inactive | inactive | inactive | inactive | inactive | inactive | inactive | inactive | inactive | inactive | inactive |  | 
C[C@]12C/C(=C/O)C(=O)C[C@@H]1CC[C@@H]1[C@@H]2CC[C@@]2(C)[C@H]1CC[C@]2(C)O | inactive | inactive | inactive | inactive | inactive | 36.7 µM (active) and inactive | inactive | 36.7 µM (active) |  |  |  |  |  |  | inactive |  | inactive | inactive |  | 
CCSCc1ccccc1OC(=O)NC |  | inactive | inactive |  |  | inactive | inactive |  | inactive | inactive | inactive | inactive | inactive | inactive | inactive | inactive | inactive | inactive | inactive | inactive
Oc1ccc2c3c1O[C@H]1[C@@H](O)C=C[C@H]4[C@@H](C2)NCC[C@@]341 | inactive | inactive | inactive |  | inactive |  | inactive | inactive |  | inactive | inactive | inactive | inactive | inactive | inactive | inactive |  | inactive |  | inactive
Clc1ccc(-c2ccc(Cl)c(Cl)c2Cl)c(Cl)c1Cl | inactive | inactive | inactive | inactive | inactive | inactive | inactive | inactive |  | inactive |  | inactive |  | inactive | inactive |  | inactive | inactive |  | inactive
CC(=O)c1cc2c(cc1C)C(C)(C)C(C)CC2(C)C (stereo unspecified) | inactive | inactive | inactive | inactive | inactive | inactive | inactive | inactive | inactive | inactive | inactive |  |  | inactive | inactive |  | inactive |  |  | inactive
CC(C)Oc1cccc(NC(=O)c2ccccc2C(F)(F)F)c1 | inactive | inactive | inactive |  | inactive | inactive |  |  | inactive |  | 0.0119 µM (active) | inactive |  |  |  |  |  |  |  | inactive
CC(c1ccc(O)cc1)(c1ccc(O)cc1)c1ccc(O)cc1 | inactive | inactive | inactive |  | inactive | inactive | inactive |  |  | 23.7 µM (active) | inactive | inactive |  |  | inactive | inactive | inactive | inactive |  | 49 µM (active)
O=S(=O)(NS(=O)(=O)C(F)(F)F)C(F)(F)F | inactive | inactive | inactive |  |  | inactive | inactive | inactive |  | inactive | inactive |  |  |  | inactive | inactive | inactive | inactive |  | inactive

From PubChem BioAssay (Tox21)
